Source: PubChem BioAssay (NCATS)
Records with an inconclusive call do not appear. Where a call stands in place of a potency, no number is given. The source made the active and inactive calls. Unless noted, calls come from the whole dose curve; as a rule, active = well fitted curve in the direction sought with a large enough effect; inconclusive = small, poorly fitted or top-dose-only effect, or another doubt; inactive = no such curve, though single readings can be large; an effect the other way counts as inactive or inconclusive.

How the values were obtained:
[1] = qHTS Assay for Identification of Small Molecule Agonists for NFkB Signaling Pathway. (AID 624478);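 note: compounds tested together with TNF alpha at its EC50 of 10 pM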
How it was run: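 ME-180 cervical carcinoma, stable NFkB-RE beta-lactamase reporter; 1000 cells/well, overnight attachment; cpd + TNF alpha 10 pM final, 5 h 37 C; LiveBLAzer 2 h RT; FRET 460/530 nm, ex 405 nm.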

[2] = qHTS Assay for Identification of Small Molecule Antagonists for NFkB Signaling Pathway. (AID 624479; calls by dose curve;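 note: pathway stimulated with TNF alpha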; note: potency is the fitted concentration of half-maximal effect)
[3] = Cell Proliferation Assay against the TMD8 Cell Line (AID 651645); details: TMD8 DLBCL cell line proliferation/viability; at 46.1 µM (top of the series);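 note: cells exposed to compound for 48 h before reading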
How it was run: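 Luminescent ATP read-out (CellTiter-Glo, 15 min RT) after 48 h compound exposure of log-growing TMD8 cells at 37C; percent activity scaled between DMSO as 100% and 9.2 uM bortezomib final as 0%.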

[4] = Cell Proliferation Assay against the HBL1 Cell Line (AID 651646); details: HBL1 DLBCL cells; at 46.1 µM (top of the series);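 note: cells exposed to compound for 48 h before reading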
How it was run: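 500 log-phase HBL1 cells per well in phenol red-free RPMI with 5% FBS were treated with compounds for 48 h at 37 °C, 5% CO2. Viability was read by CellTiter-Glo luminescence, normalized to DMSO (100%) and 9.2 uM bortezomib final (0%).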

[5] = Cytotoxicity counterscreen for NFkB agonists and antagonists (AID 624476);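 note: cells exposed to compound for 48 hours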; note: potency is the fitted concentration of half-maximal effect
[6] = Cell Proliferation Assay against the TMD8 Cell Line (Caspase readout at 16 hrs) (AID 651712); note: potency is the fitted concentration of half-maximal effect
How it was run: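 TMD8 cells (500/well) in phenol-red-free RPMI with glutamine, 5% FBS, were exposed to compounds for 16 h at 37 °C. Caspase 3/7 activation was read by Caspase-Glo luminescence; percent activity normalised to DMSO (0%) and 9.2 uM bortezomib final (100%).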

COC(=O)Nc1ccc(-c2nc(N3CCOCC3)c3cnn(C4CCN(C(=O)OC)CC4)c3n2)cc1
outcome [1]: inactive | Potency [2]: inactive | viability (% of control) [3]: 32.2% | viability, percent of control [4]: 51.1%

NC(=O)c1ccc(N(C(N)=O)c2c(F)cccc2F)nc1-c1ccc(F)cc1F
Potency [5]: inactive | outcome [1]: inactive | Potency [2]: inactive | viability (% of control) [3]: 81.2% | viability, percent of control [4]: 110% | Potency [6]: inactive

O=C(O)c1ccc(O)c2ncc(N3CCOCC3)cc12
Potency [5]: inactive | outcome [1]: inactive | Potency [2]: inactive | viability (% of control) [3]: 77.1% | viability, percent of control [4]: 74% | Potency [6]: inactive

CC(C)(C)c1[nH]cnc1C=c1[nH]c(=O)c(=Cc2ccccc2)[nH]c1=O
outcome [1]: inactive | viability (% of control) [3]: 1.63% | viability, percent of control [4]: 7.81%

CN1C(=O)C(Cc2c[nH]c3ccccc23)NC1=S (stereo not drawn)
Potency [5]: inactive | outcome [1]: inactive | Potency [2]: inactive | viability (% of control) [3]: 80.6% | viability, percent of control [4]: 98.6% | Potency [6]: inactive

O=C(Nc1ccc(OC(F)(F)F)cc1)c1sccc1NCc1ccnc2ccccc12
Potency [5]: 33.2 µM (active) | outcome [1]: inactive | viability (% of control) [3]: 9.29% | viability, percent of control [4]: 26% | Potency [6]: inactive

CC(C)n1c(C=C[C@H](O)C[C@H](O)CC(=O)O)c(-c2ccc(F)cc2)c2ccccc21
Potency [5]: inactive | outcome [1]: inactive | Potency [2]: inactive | Potency [6]: inactive

CC(O)=C(C#N)C(=O)Nc1ccc(C(F)(F)F)cc1
outcome [1]: inactive | Potency [2]: 1.88 µM (active) | viability (% of control) [3]: 43.6% | viability, percent of control [4]: 56.6% | Potency [6]: inactive

CN(C)CCCNC(=O)c1ccc(-c2cc(O)c3ncccc3c2)cc1
outcome [1]: inactive | Potency [2]: inactive | viability (% of control) [3]: 2.8% | viability, percent of control [4]: 31%

CCc1cc(-c2n[nH]c(C)c2-c2ccc3c(c2)OCCO3)c(O)cc1O
outcome [1]: inactive | Potency [2]: 3.75 µM (active) | viability (% of control) [3]: 38.2% | viability, percent of control [4]: 34.6% | Potency [6]: 23.5 µM (active)

Cc1cc2c(cc1C1(c3ccc(C(=O)O)cn3)CC1)C(C)(C)CCC2(C)C
outcome [1]: inactive | viability (% of control) [3]: 79.3% | viability, percent of control [4]: 48.2% | Potency [6]: inactive

O=C(Nc1cccc(Cl)c1)Nc1ncc(CCNc2ncnc3ccsc23)s1
outcome [1]: inactive | Potency [2]: 23.7 µM (active) | viability (% of control) [3]: 1.73% | viability, percent of control [4]: 2.32% | Potency [6]: inactive

Cc1csc(-c2nnc(Nc3ccc(Oc4ncccc4-c4ccnc(N)n4)cc3)c3ccccc23)c1
Potency [5]: inactive | outcome [1]: inactive | Potency [2]: 1.06 µM (active) | viability (% of control) [3]: 4.09% | viability, percent of control [4]: 63.2% | Potency [6]: 23.5 µM (active)

OCCn1cc(-c2ccc3c(c2)CCC3=NO)c(-c2ccncc2)n1
Potency [5]: inactive | outcome [1]: inactive | Potency [2]: inactive | viability (% of control) [3]: 80.7% | viability, percent of control [4]: 133% | Potency [6]: inactive

CC(C)C[C@H](NC(=O)c1cc2ccccc2s1)C(=O)N1CCN(C(=O)[C@H](CO)NS(=O)(=O)c2ccc(Cl)cc2Cl)CC1
Potency [5]: inactive | outcome [1]: inactive | viability (% of control) [3]: -0.483% | viability, percent of control [4]: 3.69%

CC(=O)Nc1cccc(-n2c(=O)n(C3CC3)c(=O)c3c(Nc4ccc(I)cc4F)n(C)c(=O)c(C)c32)c1
outcome [1]: inactive | viability (% of control) [3]: 0.993% | viability, percent of control [4]: 6.64%

Cc1ccc(NC(=O)c2ccc(CN3CCN(C)CC3)cc2)cc1Nc1nc(-c2cccnc2)cs1
Potency [5]: inactive | outcome [1]: inactive | Potency [2]: 16.8 µM (active) | viability (% of control) [3]: 8.7% | viability, percent of control [4]: 11% | Potency [6]: inactive

CC1=C[C@@H]2[C@@H]([C@@H](O)C[C@@]3(C)[C@H]2C[C@@H](C)[C@]3(O)C(=O)CO)[C@@]2(C)Cc3cnn(-c4ccccc4)c3C=C12
outcome [1]: inactive | viability (% of control) [3]: 0.486% | viability, percent of control [4]: 2.33%

CCOC(=O)[C@@H](N)CCC(=O)N[C@@H](CSCc1ccccc1)C(=O)N[C@@H](C(=O)OCC)c1ccccc1
Potency [5]: inactive | viability (% of control) [3]: 62.4% | viability, percent of control [4]: 89.4%
